Assay outcomes: PubChem BioAssay, National Center for Advancing Translational Sciences (NCATS)
KB-V1 cytotox – kills drug-selected multidrug resistant KB-V1 cells. 3.4% of 400,000 active. Potency, µM (series often up to 46.1 µM), most hits filed as cytotoxic. KB-V1 MDR cells viability, CellTiter-Glo, 72 h; also: % is scaled to controls: 0 for no effect and ±100 for the full control effect; nearly all actives have a fitted effect of over 60% in size
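Cells of the MDR subline KB-V1 are plated, dosed with compound at multiple concentrations, and incubated 72 h at 37 degrees C; CellTiter-Glo is then added and luminescence read after 10 min.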
MCF10A rereplic – inducers of DNA re-replication in MCF 10A breast cells; MCF 10A DNA re-replication, Hoechst nuclear intensity, 48 h; Potency, µM (series often up to 46.1 µM), for inactives: at the highest dose activity, positive = re-replication, actives largely listed as activators; 2.9% of 350,000 active; AID 624296; also: % of control where 0% means no effect; nearly all actives have a fitted effect of over 50% in size
RGS4 inhibitor – inhibitors of human regulator of G protein signaling 4 | P49798 | Transcreener GDP fluorescence polarization, RGS4-accelerated GTP hydrolysis | 0.039% of 390,000 active | AID 504845 | Potency, µM (titrated, usually from 114 µM), inactives show at the highest dose activity change, negative = inhibition, most hits filed as inhibitors; also: % is scaled to controls: 0 for no effect and ±100 for the full control effect; nearly all actives have a fitted effect of over 75% in size
Target sequence (P49798 whole entry, looked up): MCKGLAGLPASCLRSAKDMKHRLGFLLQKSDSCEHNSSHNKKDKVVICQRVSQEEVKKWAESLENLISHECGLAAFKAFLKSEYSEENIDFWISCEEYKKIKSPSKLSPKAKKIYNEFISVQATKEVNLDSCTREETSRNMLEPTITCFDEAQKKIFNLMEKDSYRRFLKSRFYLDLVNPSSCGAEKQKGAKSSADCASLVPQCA
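MLSMR compounds (23 nl, pin-transferred) preincubated 10 min at room temperature with a 500nM (2x) first reagent, then RGS4 at 900nM (2x) plus Transcreener GDP mix added; fluorescence polarization (620/688 nm) read before and after 90 min at 30 °C.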
TSG101-PTAP inh – blocks PTAP/TSG101 interaction to inhibit HIV-1 budding; Potency, µM (top dose mostly 115 µM), without a hit: top-dose activity change, negative = inhibition, usual class: inhibitors; 340,000 tested, under 10 active; Fluorescence polarization, FITC-PTAP peptide / Tsg101 binding; AID 493005; Q99816; active = well fitted inhibition curve with a large enough effect in the main read-out, with a control signal flat, not every such curve was filed as active; inconclusive = small, poorly fitted or top-dose-only effect, or effect the other way, or a change in a side signal; inactive = no such curve, though single readings can be large or run the other way; also: % of control where 0% means no effect
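Compounds were pin-transferred onto Tsg101 binding domain (10 uM final) in HEPES pH 7.5 buffer, then FITC-PTAP peptide was added at 50 nM final. After 20 min at RT, polarization reported peptide displacement across a qHTS concentration series.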
KB-3-1 tox – kills parental KB-3-1 adenocarcinoma cells. KB-3-1 viability, CellTiter-Glo ATP luminescence, 72 h. Potency, µM (highest dose often 46.1 µM), actives largely listed as cytotoxic. 1.4% of 400,000 active; also: % is scaled to controls: 0 for no effect and ±100 for the full control effect; nearly all actives have a fitted effect of over 60% in size
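Luminescent ATP read-out (CellTiter-Glo) measures survival of drug-naive KB-3-1 cells after 72 h compound exposure at 37 °C. Titration series was screened from lowest to highest concentration, with DMSO vehicle plates as background controls.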
SW480 rereplic – induces DNA re-replication in SW480 colon adenocarcinoma cells | SW480 DNA re-replication, Hoechst DNA content imaging, 48 h | Potency, µM (titrated, usually from 46.1 µM), for inactives: at the highest dose re-replication activation, usual class: activators | 1.8% of 340,000 active | AID 624297; also: % of control where 0% means no effect; nearly all actives have a fitted effect of over 55% in size
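Per well, 250 cells were exposed to pinned compound for 48 hr. Nuclear DNA was visualised with Hoechst (40 min, 37 C) and total object intensity recorded by fluorescence scanning.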
The depositor's hits bear a star. An excerpt weighted towards active compounds, which were near 6.6% of everything screened. Unless noted, calls follow the shape of the dose curve; as a rule, active = well fitted curve in the direction sought with a large enough effect; inconclusive = small, poorly fitted or top-dose-only effect, or another doubt; inactive = no such curve, though single readings can be large; an effect the other way counts as inactive or inconclusive. Potency is read from the fitted curve at half-maximal effect.

For Nc1cccc2cnccc12 the results were KB-V1 cytotox inactive, MCF10A rereplic -2.7%, RGS4 inhibitor 1.7%, TSG101-PTAP inh -9.6%, KB-3-1 tox inactive and SW480 rereplic -7.3%.
CC1CCN(c2ccccc2NC(=S)NC(=O)c2ccco2)CC1 was read as KB-V1 cytotox 18.4µM*, MCF10A rereplic 18.4µM*, RGS4 inhibitor -36.5%, TSG101-PTAP inh -1.9%, KB-3-1 tox inactive and SW480 rereplic 9.1%.
For COC(=O)[C@H]1[C@H]2C[C@@H]3c4[nH]c5ccccc5c4CCN3C[C@H]2C[C@@H](OC(=O)c2cc(OC)c(OC)c(OC)c2)[C@@H]1OC the results were MCF10A rereplic -18.6% and SW480 rereplic inconclusive.
Screening CCC(=O)Nc1ccc(S(=O)(=O)NCCc2ccccc2)cc1 returned KB-V1 cytotox inconclusive, MCF10A rereplic 3.7%, RGS4 inhibitor 22.5%, TSG101-PTAP inh -10.7%, KB-3-1 tox inactive and SW480 rereplic -0.4%.
For CCn1cc(C(=O)N[C@@H](C)C(=O)NCCCn2ccnc2)c(=O)c2cc3c(cc21)OCO3 the results were KB-V1 cytotox inconclusive, MCF10A rereplic -0.4%, RGS4 inhibitor 10.8%, TSG101-PTAP inh -3.2%, KB-3-1 tox inactive and SW480 rereplic inconclusive.
Screening CCc1nc(SCC(=O)Nc2ccccc2C)n[nH]1 returned KB-V1 cytotox inactive, MCF10A rereplic -1.8%, RGS4 inhibitor 21.7%, TSG101-PTAP inh -2.8%, KB-3-1 tox inactive and SW480 rereplic inconclusive.
`O=C(Nc1ccccc1)N1CCN(c2ccc(C(F)(F)F)cn2)CC1` gave KB-V1 cytotox 8.2µM*, MCF10A rereplic 1.1%, RGS4 inhibitor 16.0%, TSG101-PTAP inh -5.1%, KB-3-1 tox inconclusive and SW480 rereplic -4.6%.
For CC1(c2ccc(Cl)cc2)NC(=O)N(CC(=O)NCCC2=CCCCC2)C1=O (centres undefined) the results were KB-V1 cytotox inconclusive, MCF10A rereplic 16.8%, RGS4 inhibitor -31.7%, TSG101-PTAP inh 0.9%, KB-3-1 tox inactive and SW480 rereplic 0.164µM*.
Screening COc1ccc(/C=N/NC(=O)c2cccc3ccccc23)c(OC)c1OC returned KB-V1 cytotox inconclusive, MCF10A rereplic 14.6µM*, RGS4 inhibitor 12.1%, TSG101-PTAP inh -0.3%, KB-3-1 tox inconclusive and SW480 rereplic -13.6%.
For CC(C)OCCCNC(=O)CN1C(=O)COc2ccc(S(=O)(=O)N3CCOCC3)cc21 the results were KB-V1 cytotox inactive, RGS4 inhibitor 1.9% and KB-3-1 tox inactive.
Cc1cc(/C=C2\C=Cc3ccccc32)cc(C)c1N was read as KB-V1 cytotox inactive and KB-3-1 tox inactive.
`Cc1nc(/C=C/c2ccccc2)[nH]c(=O)c1-c1ccccc1` gave KB-V1 cytotox 18.4µM*, MCF10A rereplic inconclusive, RGS4 inhibitor -28.9%, TSG101-PTAP inh 0.7%, KB-3-1 tox inconclusive and SW480 rereplic inconclusive.
For CCN(c1ccccc1C)S(=O)(=O)c1nnc(NC(=O)c2ccc(OC)c(OC)c2)s1 the results were RGS4 inhibitor 1.2%.
`CCOc1ccc(-c2nonc2NC(=O)c2oc3cc(Br)ccc3c2C)cc1` gave KB-V1 cytotox inconclusive, RGS4 inhibitor 7.6% and KB-3-1 tox 3.66µM*.
Screening CCCN1CCc2c(sc(NC(=O)c3ccc(S(=O)(=O)N(C)c4ccccc4)cc3)c2C(N)=O)C1 returned KB-V1 cytotox inactive, MCF10A rereplic 6.51µM*, RGS4 inhibitor -31.3%, TSG101-PTAP inh inconclusive, KB-3-1 tox inactive and SW480 rereplic inconclusive.
